In the library only some 4% were active in any assay of this set; here they are far more common.
Statin myotox sup: suppression of simvastatin myotoxicity; C2C12 myotubes + simvastatin, ATP luminescence, 48 h; scaled: DMSO 0, geranylgeraniol control 100; hit rate 0.78% among 330,000; rescue of ATP level, % at 7.49 µM; AID 602340;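 active = mean ATP rescue above about 67%, or every replicate alone reaching that limit, limit read from the data, passing the limit was not always enough; inconclusive = no clear call, values can overlap the other calls; inactive = mean under the limit and some replicate under it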;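 also: myotubes were challenged with 10 µM simvastatin during compound exposure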
TRPM1 prom inh: reduces MITF-dependent TRPM1 promoter luciferase signal; inhibition, % at 12.5 µM; hit rate 0.83% among 330,000; SK-MEL-5 TRPM1 promoter luciferase, 24 h;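 active = mean inhibition across replicates of 60% or more, whatever share of single replicates reaches that level; inconclusive = some that reach 60%, reason not given; inactive = mean inhibition across replicates below 60%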
esBAF inh: SWI/SNF esBAF complex inhibition; mouse ES cells, Bmi1-luciferase knock-in reporter, 24 h; 100% = twice the neutral-well signal; reporter increase, % at 12.5 µM; hit rate 2% among 350,000; in the data active = activation above about 40%; inconclusive = no clear call, values can overlap the other calls;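 also: 0% = median of the plate's neutral control wells and 100% = double that signal; a rise in the Bmi1 reporter signal indicates esBAF inhibition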
Wnt bcat act: activators of Wnt/beta-catenin signaling | Wnt/beta-catenin reporter cell assay, activator, plate reader | activation, % at 9.35 µM | hit rate 1.2% among 300,000; in the data active = activation above about 30%, passing the limit was not always enough; inconclusive = no clear call, values can overlap the other calls;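 also: 0% = neutral control wells and 100% = positive control wells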
LMP1 NFkB inh: reduces LMP1-driven NF-kappaB luciferase signal; hit rate 0.69% among 350,000; LMP1-induced NF-kappaB luciferase reporter cells, luminescence; inhibition, % at 12.5 µM; AID 504558; in the data active = inhibition above about 41%; inconclusive = no clear call, values can overlap the other calls;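 also: 0% = neutral control wells and 100% = reference inhibitor control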
MITF TRPM1 HTS: activators of MITF-driven TRPM1 promoter activity in SK-MEL-5 cells; hit rate 0.75% among 300,000; AID 588334; activation, % at 12.5 µM; SK-MEL-5 TRPM1-promoter luciferase, 24 h; % of positive control, neutral wells = 0;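 active = mean activation of at least 80% with every replicate also reaching 80%; inconclusive = mean reaches 80% but some replicate falls short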;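 also: 0% = neutral control wells and 100% = parthenolide positive control wells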
The depositor's hits bear a star; ? = inconclusive; nt = not tested or not shown; ! = a repeat was not active.

SMILES | Statin myotox sup | TRPM1 prom inh | esBAF inh | Wnt bcat act | LMP1 NFkB inh | MITF TRPM1 HTS
C[C@H]1CN([C@@H](C)CO)C(=O)Cc2cc(NC(=O)Nc3cccc4ccccc34)ccc2O[C@@H]1CN(C)Cc1ccc2c(c1)OCO2 | 33 | nt | 1 | nt | nt | nt
CCOc1ccc(/C=C/C(=O)c2ccccc2)cc1OC | nt | -45 | nt | 76* | -6 | 44
O=C(Nc1ccc(N2CCN(C(=O)c3ccccc3)CC2)c(Cl)c1)c1ccc(Br)o1 | -23 | 10 | 1 | -4 | 8 | -6
C[C@@H]1CN([C@@H](C)CO)C(=O)c2cccc(NS(C)(=O)=O)c2O[C@H]1CN(C)CC1CCCCC1 | 103*! | -2 | -3 | -2 | -6 | 0
COc1cc(C)ccc1OCc1cc(C(=O)N2CCC(c3ccc(F)cc3)C2)no1 (stereo unspecified) | -2 | -77 | 82* | 41* | -42 | 82*
CCC1=[N+](CC(=O)c2ccc(C)cc2)CCn2cccc21 | -88 | -60 | 43* | 6 | -29 | 56
c1ccc(-c2nnc(SCc3ccncc3)o2)cc1 | -1 | nt | 37 | 1 | -5 | nt
Cc1ccc(NC(=O)Cn2nnc3ccccc32)cc1 | nt | -52 | nt | 12 | -46 | 55
COCCCNc1nc2c([nH]1)c(=O)[nH]c(=O)n2C | 133* | 7 | 2 | 0 | 1 | -4
O=C(NN=C(c1ccccc1)c1ccccn1)c1ccccc1 | nt | 67* | nt | -5 | 7 | -68
CCOc1ccc(S(=O)(=O)N2CCN(C(=O)CN3C(=O)NC(C)(C)C3=O)CC2)cc1 | -1 | -8 | -10 | 47* | 0 | 8
COc1ccc(N=C(C)C2=C(O)c3ccccc3C2=O)cc1 | nt | -9 | nt | 58* | -14 | 11
COc1ccc(C2=Nc3ccccc3N(C(=O)Cc3cc(OC)cc(OC)c3)C2C(=O)NC(C)(C)C)cc1 (stereo unspecified) | nt | nt | nt | 2 | nt | nt
O=C(O)c1ccc(-c2nc(-c3ccc(Cl)cc3)cs2)cc1 | nt | -111 | nt | -4 | -36 | 118*
CCOC(=O)C1=C(C)N=C2SC(C)C(=O)N2C1c1ccccc1 (stereo unspecified) | 13 | 5 | -1 | 0 | 2 | -6
C=CCNC(=O)c1ccccc1NC(=O)c1ccccc1N(C)S(C)(=O)=O | 12 | 2 | -5 | 0 | 4 | 1
CCC(=O)N1CCN(c2ccc(NC(=O)c3ccc([N+](=O)[O-])o3)cc2)CC1 | nt | 80* | nt | -6 | -1 | -78
CCOc1ccccc1C=NNc1ccc([N+](=O)[O-])cn1 | 7 | 11 | -6 | -2 | 1 | -7
COc1ccccc1NC(=O)Nc1ccccc1SC | nt | 2 | nt | 0 | 1 | -5
Cc1ccc(Nc2nnc(-c3ccncc3)s2)c(Br)c1 | nt | 0 | nt | 0 | 3 | -3
COc1ccc(-c2noc(CCCC(=O)O)n2)cc1 | nt | 66* | -78 | nt | -4 | nt
CC(/C=N/n1c(-c2cccnc2)n[nH]c1=S)=C\c1ccccc1 | 25 | -8 | -8 | -8 | 4 | 9
Nc1c(C(=O)Nc2ccc3c(c2)OCCO3)nnn1Cc1cccc(Cl)c1 | 22 | -100 | 55* | 47* | -45 | 101*
CN(C)CCCN(C(=O)c1ccc(S(=O)(=O)N(C)C)cc1)c1nc2cc3c(cc2s1)OCO3 | 2 | 13 | -9 | -6 | -4 | -14
CS(=O)(=O)c1ccc(C(=O)Nc2ccc(N3CCOCC3)cc2)c(Cl)c1 | 0 | 3 | 1 | 0 | -4 | 1
SMILES | Statin myotox sup | TRPM1 prom inh | esBAF inh | Wnt bcat act | LMP1 NFkB inh | MITF TRPM1 HTS
COc1cc(/C=N/NC(=O)c2nnn(-c3nonc3N)c2C)ccc1OCc1ccc(Cl)cc1 | -38 | nt | 56* | 0 | -142 | nt
Nc1ccc(CCNc2ncnc3c2ncn3[C@@H]2O[C@H](CO)[C@@H](O)[C@H]2O)cc1 | 21 | 9 | -4 | 2 | 84* | -8
COc1ccc(OCC(=O)N2CCCC2=O)c([N+](=O)[O-])c1 | 14 | 0 | -5 | 0 | 10 | 2
Cn1c(SCc2ccccc2)nnc1-c1cccs1 | 8 | -77 | 59* | nt | -17 | ?
O=C(COc1ccc(Cl)cc1[N+](=O)[O-])NC1CCCCC1 | -5 | -55 | 101* | 0 | -35 | 62
Cc1nc2c(-c3ccc(Cl)cc3)c(C)[nH]n2c(=O)c1Cc1ccccc1 | nt | 39 | nt | -14 | 43* | -40
COc1nc(C)ccc1-c1noc(-c2ccccn2)n1 | -23 | -64 | -26 | 17 | 6 | 66
COc1ccc(CCNS(=O)(=O)c2cccs2)cc1 | 128* | -7 | 16 | nt | -11 | 8
CC(c1ccco1)N(C(=O)Nc1ccc(Cl)cc1)c1ccccn1 (stereo unspecified) | 124* | -12 | 14 | nt | 1 | 14
C[C@H](CO)N1C[C@H](C)[C@H](CN(C)C)Oc2ccc(NS(=O)(=O)c3ccccc3)cc2CC1=O | -11 | nt | -4 | nt | nt | nt
Cc1cc(C)c2cc(C(=O)Nc3ccccc3)[nH]c2c1 | -6 | -75 | 60* | 25 | -18 | 74
O=C(Cn1cnc2ccccc2c1=O)c1ccccc1 | 7 | -21 | 29 | nt | 0 | nt
O=C(NCc1ccncc1)Nc1ccccc1Cl | 116* | 13 | 12 | 0 | -3 | -13
Cc1cccc(Cn2c(N3CCCCC3C)nc3c2c(=O)[nH]c(=O)n3C)c1 (stereo unspecified) | 120* | -17 | 5 | -4 | 0 | 13
Cc1cc(C)c2c(N)c(C(=O)Nc3ccc(C)c(C)c3)sc2n1 | -12 | -121 | -22 | 21 | -57 | 126*
CC(C)(Oc1ccc(Cl)cc1)C(=O)NCc1ccco1 | 123* | 0 | -12 | -6 | -1 | 1
CC1=C(C(=O)OC(C)C)C(c2cccs2)n2ncnc2N1 (stereo unspecified) | -8 | 8 | -6 | 0 | 1 | -5
O=C(Oc1ccc(Cl)cc1)c1ccc2nccnc2c1 | -9 | -2 | -7 | -4 | 3 | 2
O=C(NC1CC1)c1nc2c(nnn2Cc2ccccc2Cl)c(=O)[nH]1 | -20 | 5 | -4 | -3 | 3 | -1
CC(C)(C)NC(=O)CCN(/N=C/c1ccccc1O)C1=NS(=O)(=O)c2ccccc21 | -10 | 10 | 7 | 1 | 0 | -9
Cc1cc(C(=O)CN2C(=O)NC3(CCCCC3C)C2=O)c(C)n1Cc1cccs1 (stereo unspecified) | nt | -98 | nt | 65* | -34 | 92*
Cc1ccc(-c2nc(NCc3ccc(F)cc3)n(S(C)(=O)=O)n2)cc1 | nt | -29 | nt | 12 | -23 | 1
CCOc1ccc(C(=O)c2cccs2)cc1 | 1 | -58 | 48* | -1 | -26 | 65
